Measurements published in PubChem BioAssay AID1159580 (chemical genetic matrix, 2015).
Out of some 5,500 compounds screened, about 2,000 (36%) were called active. Roughly 18% stayed inconclusive and do not appear here. No stated cut-off is given here; in the data, active means normalized growth mostly below about 0.91 (no sharp cut-off); inconclusive means no clear call, values can overlap the other calls; inactive means mostly above about 0.92. Some of the results follow.

Experiment: chemical genetic growth profiling, strain panel (AID 1159580);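 further: tested at 20 µM; growth read once vehicle control cultures reached saturation at 30 °C; 1 = growth at the plate median or of vehicle wells; lower values mean less growth of the strain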
Details: growth OD

Measured: normalized growth

O=C(O)C1=C[C@@H](O)[C@@H](O)[C@H](O)C1
inactive: S. cerevisiae deletion strains, locus YJR043C, strain POL32, active compounds read low 1.02 | S. cerevisiae deletion strains, locus YJR066W, strain TOR1, active compounds read low 0.928 | S. cerevisiae deletion strains, locus YJR075W, strain HOC1, active compounds read low 1.01 | S. cerevisiae deletion strains, locus YKL009W, strain mrt4, active compounds read low 1 | S. cerevisiae deletion strains, locus YKL068W, active compounds read low 1 | S. cerevisiae deletion strains, locus YKL085W, strain MDH1 (second series), active compounds read low 1.01 | S. cerevisiae deletion strains, locus YKL085W, strain MDH1, active compounds read low 1.01 | S. cerevisiae deletion strains, locus YKL160W, strain elf1, active compounds read low 0.987 | S. cerevisiae deletion strains, locus YKR001C, strain vps1, active compounds read low 1.07 | S. cerevisiae deletion strains, locus YKR026C, strain gcn3, active compounds read low 0.999 | S. cerevisiae deletion strains, locus YKR091W, strain srl3, active compounds read low 0.969 | S. cerevisiae deletion strains, locus YLL001W, strain dnm1, active compounds read low 0.995 | S. cerevisiae deletion strains, locus YLL026W, active compounds read low 0.975 | S. cerevisiae deletion strains, locus YLL041C, strain sdh2, active compounds read low 0.978 | S. cerevisiae deletion strains, locus YLR027C, strain aat2, active compounds read low 0.996 | S. cerevisiae deletion strains, locus YLR039C, strain RIC1, active compounds read low 1.1 | S. cerevisiae deletion strains, locus YLR058C, strain SHM2, active compounds read low 1.01 | S. cerevisiae deletion strains, locus YLR102C, strain apc9, active compounds read low 1.01 | S. cerevisiae deletion strains, locus YLR113W, strain HOG1, active compounds read low 1.01 | S. cerevisiae deletion strains, locus YLR221C, strain rsa3, active compounds read low 0.982 | S. cerevisiae deletion strains, locus YLR258W, strain gsy2, active compounds read low 0.974 | S. cerevisiae deletion strains, locus YLR262C, strain YPT6 (second series), active compounds read low 0.952 | S. cerevisiae deletion strains, locus YLR262C, strain YPT6, active compounds read low 1.13 | S. cerevisiae deletion strains, locus YLR268W, strain sec22, active compounds read low 1.05 | S. cerevisiae deletion strains, locus YLR320W, strain mms22, active compounds read low 0.985 | S. cerevisiae deletion strains, locus YLR330W, strain CHS5, active compounds read low 1.01 | S. cerevisiae deletion strains, locus YLR342W, strain FKS1 (second series), active compounds read low 1.05 | S. cerevisiae deletion strains, locus YLR342W, strain FKS1, active compounds read low 0.985 | S. cerevisiae deletion strains, locus YLR357W, strain rsc2, active compounds read low 0.973 | S. cerevisiae deletion strains, locus YLR370C, strain arc18, active compounds read low 0.994 | S. cerevisiae deletion strains, locus YLR371W, strain rom2, active compounds read low 1.02 | S. cerevisiae deletion strains, locus YLR384C, strain iki3, active compounds read low 0.979 | S. cerevisiae deletion strains, locus YLR418C, strain cdc73, active compounds read low 0.986 | S. cerevisiae deletion strains, locus YML016C, strain PPZ1, active compounds read low 1.02 | S. cerevisiae deletion strains, locus YML032C, strain rad52, active compounds read low 0.993 | S. cerevisiae deletion strains, locus YML120C, strain ndi1, active compounds read low 0.982 | S. cerevisiae deletion strains, locus YML124C, strain tub3, active compounds read low 1 | S. cerevisiae deletion strains, locus YMR058W, strain fet3, active compounds read low 0.973 | S. cerevisiae deletion strains, locus YMR078C, strain ctf18, active compounds read low 1.01 | S. cerevisiae deletion strains, locus YMR125W, strain sto1, active compounds read low 0.968 | S. cerevisiae deletion strains, locus YMR129W, active compounds read low 0.986 | S. cerevisiae deletion strains, locus YMR205C, strain PFK2, active compounds read low 0.984 | S. cerevisiae deletion strains, locus YMR223W, strain ubp8, active compounds read low 0.987 | S. cerevisiae deletion strains, locus YMR231W, strain pep5, active compounds read low 0.967 | S. cerevisiae deletion strains, locus YMR263W, strain SAP30, active compounds read low 1.02 | S. cerevisiae deletion strains, locus YMR307W, strain GAS1, active compounds read low 1.04 | S. cerevisiae deletion strains, locus YNL067W, strain RPL9B, active compounds read low 1.01 | S. cerevisiae deletion strains, locus YNL071W, strain lat1, active compounds read low 0.982 | S. cerevisiae deletion strains, locus YNL183C, strain NPR1, active compounds read low 0.962 | S. cerevisiae deletion strains, locus YNL209W, strain ssb2, active compounds read low 0.983 | S. cerevisiae deletion strains, locus YNL233W, strain BNI4, active compounds read low 1.03 | S. cerevisiae deletion strains, locus YNL248C, strain rpa49, active compounds read low 0.965 | S. cerevisiae deletion strains, locus YNL250W, strain rad50, active compounds read low 1.03 | S. cerevisiae deletion strains, locus YNL271C, strain bni1, active compounds read low 1.01 | S. cerevisiae deletion strains, locus YNL298W, strain CLA4, active compounds read low 1.01 | S. cerevisiae deletion strains, locus YNL307C, strain MCK1, active compounds read low 1.02 | S. cerevisiae deletion strains, locus YNL322C, strain KRE1 (second series), active compounds read low 0.986 | S. cerevisiae deletion strains, locus YNR049C, strain mso1, active compounds read low 0.989 | S. cerevisiae deletion strains, locus YNR052C, strain pop2, active compounds read low 1.01 | S. cerevisiae deletion strains, locus YOL012C, strain htz1 0.985 | S. cerevisiae deletion strains, locus YOL147C, strain pex11, active compounds read low 0.993 | S. cerevisiae deletion strains, locus YOR001W, strain rrp6, active compounds read low 0.993 | S. cerevisiae deletion strains, locus YOR061W, strain CKA2, active compounds read low 1.01 | S. cerevisiae deletion strains, locus YOR069W, strain VPS5, active compounds read low 1.01 | S. cerevisiae deletion strains, locus YOR070C, strain gyp1, active compounds read low 0.996 | S. cerevisiae deletion strains, locus YOR080W, strain dia2, active compounds read low 0.99 | S. cerevisiae deletion strains, locus YOR083W, strain WHI5, active compounds read low 0.982 | S. cerevisiae deletion strains, locus YOR106W, strain vam3, active compounds read low 0.972 | S. cerevisiae deletion strains, locus YOR136W, strain idh2, active compounds read low 1.01 | S. cerevisiae deletion strains, locus YOR144C, strain elg1, active compounds read low 1 | S. cerevisiae deletion strains, locus YOR184W, strain ser1, active compounds read low 1.02 | S. cerevisiae deletion strains, locus YOR231W, strain MKK1, active compounds read low 0.981 | S. cerevisiae deletion strains, locus YOR265W, strain rbl2, active compounds read low 0.977 | S. cerevisiae deletion strains, locus YOR270C, strain vph1, active compounds read low 0.969 | S. cerevisiae deletion strains, locus YOR290C, strain snf2, active compounds read low 0.988 | S. cerevisiae deletion strains, locus YOR316C, strain cot1, active compounds read low 0.996 | S. cerevisiae deletion strains, locus YPL051W, strain arl3, active compounds read low 0.977 | S. cerevisiae deletion strains, locus YPL078C, strain atp4, active compounds read low 0.987 | S. cerevisiae deletion strains, locus YPL106C, strain sse1, active compounds read low 0.973 | S. cerevisiae deletion strains, locus YPL240C, strain hsp82, active compounds read low 0.989 | S. cerevisiae deletion strains, locus YPL241C, strain CIN2, active compounds read low 1.01 | S. cerevisiae deletion strains, locus YPL256C, strain CLN2, active compounds read low 0.978 | S. cerevisiae deletion strains, locus YPR119W, strain clb2, active compounds read low 1 | S. cerevisiae deletion strains, locus YPR141C, strain kar3, active compounds read low 1 | S. cerevisiae deletion strains, locus YPR163C, strain tif3, active compounds read low 0.995 | S. cerevisiae deletion strains, locus YPR167C, strain met16, active compounds read low 0.999 | S. cerevisiae deletion strains, strain wtn01, active compounds read low 1.05 | S. cerevisiae strains, strain wild type, active compounds read low 1.02
